Bioassay records from PubChem.
Compounds with a hit are over-represented: about 6.2% of the library has one in this group of screens.
KB-V1 cytotox: kills drug-selected multidrug resistant KB-V1 cells; AID 1347076; actives 3.4% (n = 400,000); Potency, µM (top dose mostly 46.1 µM), usual class: cytotoxic; KB-V1 MDR cells viability, CellTiter-Glo, 72 h; also: % is scaled to controls: 0 for no effect and ±100 for the full control effect; nearly all actives have a fitted effect of over 60% in size
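Compound-treated KB-V1 multidrug-resistant cells, 72 h, 37 degrees C; viability by CellTiter-Glo. Fitted qHTS curves give the values.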
KB-3-1 cytotox: KB-3-1 parental cell cytotoxicity; KB-3-1 viability, CellTiter-Glo ATP luminescence, 72 h; actives 1.4% (n = 400,000); Potency, µM (highest dose often 46.1 µM), hits mostly cytotoxic; also: % is scaled to controls: 0 for no effect and ±100 for the full control effect; nearly all actives have a fitted effect of over 60% in size
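Luminescent ATP read-out (CellTiter-Glo) measures survival of drug-naive KB-3-1 cells after 72 h compound exposure at 37 °C. Titration series was screened from lowest to highest concentration, with DMSO vehicle plates as background controls.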
HT1080NT lethal: kills 2HG-producing HT-1080-NT fibrosarcoma cells; AID 686970; Potency, µM (highest dose often 46.1 µM), for inactives: at the top dose activity, negative = less viability, hits mostly cytotoxic; actives 1.6% (n = 360,000); HT-1080-NT fibrosarcoma viability, CellTiter-Glo ATP luminescence, 48 h;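 also: NT is the 2HG producing partner of a matched IDH1 knockdown line; 0% = DMSO-treated cells and -100% = media-only wells without cells; nearly all actives have a fitted effect of over 55% in size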
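Viability by CellTiter-Glo luminescence after 48 h compound exposure at 37C of HT-1080-NT cells (750/well, RPMI, 5% FBS). % activity scaled between DMSO wells and medium-only wells, then curve-fitted and categorized by curve class.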
S2 tox: viability counter-screen for ATXN expression inhibitors; S2 cells (HEK-293 line with an ATXN2-luciferase reporter) viability, CellTiter-Fluor protease fluorescence, 24 h; Potency, µM (doses to about 56.7 µM), usual class: cytotoxic; actives 0.49% (n = 400,000); also: nearly all actives have a fitted effect of over 40% in size
ATXN2 expr inh: ATXN2 expression inhibition. HEK-293 ATXN2-luciferase reporter, luminescence, 24 h. Potency, µM (series often up to 57 µM), for the others: top-dose activity change, negative = inhibition, most hits filed as inhibitors. actives 0.72% (n = 360,000). AID 1745845; also: % is scaled to controls: 0 for no effect and ±100 for the full control effect; nearly all actives have a fitted effect of over 55% in size
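qHTS (up to 57 uM final) was run with 24 h compound exposure of reporter cells at 37 °C. Each well was multiplexed: SteadyGlo luminescence measured ATXN2-luciferase expression after a fluorogenic Gly-Phe-AFC viability readout (25 uM final).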
HT1080 IDH1KD tx: toxicity to HT-1080 IDH1 knockdown cells (counter line); HT-1080 IDH1 knockdown viability, ATP luminescence, 48 h; Potency, µM (top dose mostly 46.1 µM), inactives show top-dose activity, negative = toxicity, actives largely listed as cytotoxic; actives 2% (n = 360,000); AID 686971;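 also: 0% = DMSO wells and -100% = cell-free medium wells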
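% activity derives from luminescence (CellTiter-Glo), normalised to DMSO and no-cell wells. HT-1080-IDH1KD cells, 750/well, had 48 h compound exposure at 37 °C.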
An asterisk follows results filed as active; i = inactive; ? = inconclusive; / = not tested or not shown. Calls follow the shape of the dose curve; as a rule, active = well fitted curve in the direction sought with a large enough effect; inconclusive = small, poorly fitted or top-dose-only effect, or another doubt; inactive = no such curve, though single readings can be large; an effect the other way counts as inactive or inconclusive. Potency is read from the fitted curve at half-maximal effect.

SMILES | KB-V1 cytotox | KB-3-1 cytotox | HT1080NT lethal | S2 tox | ATXN2 expr inh | HT1080 IDH1KD tx
Cc1cccc(N=C2c3cc([N+](=O)[O-])ccc3-c3c2cc([N+](=O)[O-])cc3[N+](=O)[O-])c1 | ? | 14.6µM* | -2.7% | ? | ? | -12.6%
CCC(=NCCOc1ccc(Cl)cc1)c1c(O)n(C)c(=O)n(C)c1=O | 18.4µM* | ? | ? | i | -30.4% | -14.0%
COc1ccccc1N1CCN(Cc2ccccc2Cl)CC1 | 20.6µM* | i | 25.2% | i | -7.7% | 12.9%
COC(/C(C)=C/C=C/C(C)=C/c1coc(C)n1)C(C)C1CC(O)C2(C)OC2C=CC(C)C2CC(CC(=O)O2)CC2OC2C(=O)O1 (stereo not given) | i | ? | 0.013µM* | ? | -14.2% | ?
Cc1cccc(NC(=S)N/N=C/c2ccc([N+](=O)[O-])s2)c1 | i | ? | 17.8µM* | / | 20µM* | ?
CCN(c1cccc(C)c1)S(=O)(=O)c1ccc2c(c1)oc(=O)n2C | ? | i | -5.4% | i | -20.3% | ?
CCC(C)NC(=O)CCC(=O)OC1O[C@H]2OC3(C)CC[C@H]4[C@H](C)CCC(C1C)C24OO3 (stereo not given in full) | i | 5.17µM* | 7.31µM* | ? | -28.5% | 7.31µM*
Cc1cc(C(C#N)c2ccc(Cl)cc2)c(Cl)cc1NC(=O)c1cc(I)cc(I)c1O (stereo not given) | i | i | ? | ? | ? | ?
COc1ccc(C(c2nnnn2-c2ccc3c(c2)OCCO3)N2CCC(n3c(=O)[nH]c4ccccc43)CC2)cc1 (stereo not given) | ? | ? | 18.4µM* | ? | -2.5% | 14.6µM*
NCC(=O)c1ccc(Cl)c(Cl)c1 | i | ? | / | / | / | /
CCCCn1c(O)c(C(CC)=Nc2ccc(OC)cc2OC)c(=O)[nH]c1=O | 20.6µM* | ? | -15.1% | ? | ? | -23.9%
CCc1ccc(-n2c(SC(CC)C(=O)N(CC)CC)nc3n[nH]c(C)c3c2=N)cc1 (stereo not given) | i | i | / | ? | ? | /
CC1=CC2OC3CC4OC(=O)C=CC=CC(=O)OCCC(C)C(O)C(=O)OCC2(CC1O)C4(C)C31CO1 (stereo not given) | 0.517µM* | 0.146µM* | 0.206µM* | ? | ? | /
CCCOc1ccc(C(=O)CCC(=O)NNC(=O)c2ccncc2)cc1 | 5.8µM* | ? | 4.0% | ? | 2.3% | -1.4%
Cc1ccc(-n2nc3c(=O)n(CC(=O)NCC(C)c4ccccc4)nc(C)c3c2C)cc1 (stereo not given) | i | i | / | ? | -27.3% | /
C[n+]1c(-c2ccccc2)sc2ccccc21 | i | i | -0.6% | ? | / | -1.8%
O=C(/C=C/c1ccccc1)c1c(O)n(CCc2ccccc2)c(=O)[nH]c1=O | 6.51µM* | 14.6µM* | -10.7% | ? | -31.4% | -22.5%
COc1nc(C)nc(Cl)c1NC1=NCCN1 | i | i | ? | i | -9.6% | 0.4%
Cc1ccsc1-c1nc(CSCC(=O)N2CCC3(CC2)OCCO3)c(C)o1 | ? | i | 0.3% | i | 0.7% | -11.2%
O=c1cccc2n1CC1CC2CN(Cc2cccc(Cl)c2Cl)C1 (stereo not given) | 18.4µM* | i | -28.3% | i | 0.0% | ?
CCOC(=O)c1c(C)c(C(=O)Nc2cc(OC)ccc2OC)c(C)n1CC | i | i | 7.08µM* | i | -13.0% | 7.08µM*
Cc1c(N)nc([C@H](CC(N)=O)NC[C@@H](N)C(N)=O)nc1C(=O)N[C@H](C(=O)N[C@@H](C)[C@H](O)[C@@H](C)C(=O)N[C@@H](C(=O)NCCc1nc(-c2nc(C(=O)NCCC[S+](C)C)cs2)cs1)[C@@H](C)O)C(O[C@H]1O[C@H](CO)[C@H](O)[C@@H](O)[C@@H]1O[C@H]1O[C@H](CO)[C@@H](O)[C@H](OC(N)=O)[C@H]1O)c1cnc[nH]1 (stereo not given in full) | / | / | / | / | 13.7µM* | /
C[C@@H]1CN([C@H](C)CO)S(=O)(=O)c2ccc(C#Cc3cccc(F)c3)cc2O[C@@H]1CN(C)C(=O)CN1CCOCC1 | i | i | -7.9% | 20µM* | ? | -14.0%
CCOC(=O)[C@]12Cc3cc(C)ccc3[C@H]1N(CCC(=O)OC)C(=O)c1cc(OC)ccc12 | 20.6µM* | 18.4µM* | 23.1µM* | 15.8µM* | 22.4µM* | 18.4µM*
C[C@]12CCC(=O)C[C@@H]1CC[C@@H]1[C@@H]2CC[C@]2(C)[C@@H](O)CC[C@@H]12 | 16.4µM* | i | ? | i | -2.7% | 8.4%
SMILES | KB-V1 cytotox | KB-3-1 cytotox | HT1080NT lethal | S2 tox | ATXN2 expr inh | HT1080 IDH1KD tx
O=c1[nH]c(=S)n(CCC2=CCCCC2)c(O)c1C=NC1CCN(Cc2ccccc2)CC1 | 5.8µM* | ? | -5.2% | i | -23.3% | -4.3%
CCCCCn1c(=O)c(C(=O)Nc2nc3ccccc3[nH]2)c(O)c2ccccc21 | ? | ? | -2.7% | i | -9.3% | -6.7%
CCCCCn1c(=O)c(C(=O)Nc2ccccc2Cl)c(O)c2ccccc21 | i | i | 0.9% | / | / | 3.0%
Cc1ccc(Cn2cccc(C(=O)Nc3nnc(C)s3)c2=O)cc1 | i | ? | / | i | 2.4% | /
O=c1[nH]c2ccccc2n1C1CCN(Cc2ccc(-c3nc4ccc(F)cc4nc3-c3ccccc3)cc2)CC1 | ? | ? | 20.6µM* | ? | ? | ?
C=C1[C@@H]2CC[C@H]3[C@@]4(C)C[C@@H](O[C@@H]5O[C@H](CO)[C@H](OS(=O)(=O)O)[C@@H](OS(=O)(=O)O)[C@@H]5OC(=O)CC(C)C)C[C@@H](C(=O)O)[C@H]4CC[C@@]3(C2)[C@H]1O | / | / | / | i | / | /
O=c1[nH]c2ccccc2n1C1CCN(Cc2ccc(-c3nc4ccccc4nc3-c3ccccc3)cc2)CC1 | 23.1µM* | ? | ? | ? | -34.9% | ?
CC[n+]1c(/C=C/N(C)c2ccccc2)sc2ccc(Cl)cc21 | 11.6µM* | 14.6µM* | ? | / | ? | ?
O=C(O)CCCCCCNC1c2ccccc2CCc2ccccc21 | / | / | / | i | 0.2% | /
Clc1ccc(C[n+]2c(-c3ccccc3)cc(-c3ccccc3)cc2-c2ccccc2)cc1 | i | 10.3µM* | 16.4µM* | 10µM* | ? | 10.3µM*
C[C@H]1COC(=O)[C@@H](Cc2ccc(F)cc2)CC/C=C/C[C@@H](CC(=O)N(CCO)Cc2ccccc2)C(=O)N1 | ? | i | -14.3% | ? | -13.7% | 4.1%
Cc1ccc2c(c1)C(Cc1nc3ccccc3c(=O)n1-c1ccc(Br)cc1)C(=O)N2 (stereo not given) | i | i | / | 25.1µM* | 0.0% | /
CCC(=NCc1ccc2c(c1)OCO2)c1c(O)n(C)c(=O)n(C)c1=O | i | 14.6µM* | -13.7% | i | -24.5% | -18.6%
CC(=O)NCC(N)C(=O)c1ccc(Cl)c(Cl)c1 (stereo not given) | / | / | ? | / | / | -12.5%
